Each structure is given as a SMILES string.

This assay has as its target T1, Aspartate--tRNA(Asp/Asn) ligase (Mycobacterium tuberculosis (strain ATCC 25618 / H37Rv)) (UniProt P9WFW3).
T1 sequence (whole entry): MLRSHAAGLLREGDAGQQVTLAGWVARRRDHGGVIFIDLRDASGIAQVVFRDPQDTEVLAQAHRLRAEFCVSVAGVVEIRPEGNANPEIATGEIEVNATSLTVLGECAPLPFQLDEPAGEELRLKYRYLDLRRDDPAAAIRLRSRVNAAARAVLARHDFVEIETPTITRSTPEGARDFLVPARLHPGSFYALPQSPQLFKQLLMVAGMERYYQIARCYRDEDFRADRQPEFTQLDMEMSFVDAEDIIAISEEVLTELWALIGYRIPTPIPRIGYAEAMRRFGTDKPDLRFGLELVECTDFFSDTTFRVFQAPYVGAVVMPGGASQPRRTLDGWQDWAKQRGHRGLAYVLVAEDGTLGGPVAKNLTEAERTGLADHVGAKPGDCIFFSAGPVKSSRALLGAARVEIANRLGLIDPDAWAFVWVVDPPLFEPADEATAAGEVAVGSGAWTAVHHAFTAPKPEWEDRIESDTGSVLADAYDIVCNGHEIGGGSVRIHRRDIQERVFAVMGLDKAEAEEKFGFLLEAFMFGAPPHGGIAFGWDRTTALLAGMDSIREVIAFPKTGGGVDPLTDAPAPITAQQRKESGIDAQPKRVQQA
Nature of the assay: Assay for Asp RNA synthetase-1 from Mycobacterium tuberculosis. The settings on record: 30 µM. The class given is functional. Also noted: scale not given: in the data most compounds retested in dose-response had high values.
For `Cc1cc2nc(SCC(=O)N3CCOCC3)n(CC(C)C)c(=O)c2[nH]1`, the Percent Effect is 11.7%.
In the case of `Cc1cc(CN2CCC(c3ccnn3CCO)CC2)no1`, the Percent Effect is -1.46%.
Consider `O=C(CCC(=O)N1CCCC1c1cccs1)N1CCc2sccc2C1` (stereo not given), for which the Percent Effect was -0.31%.
As to `CN(CC(=O)Nc1ccc(Br)cn1)C(=O)Cc1ccc(O)cc1`, the Percent Effect was -5.92%.
As to `Cc1ccccc1-c1cc(C(=O)NCCN2CCCS2(=O)=O)[nH]n1`, the Percent Effect was -2.39%.
As to `COc1cccc(CN2CCN(C(=O)CN3CCOCC3)CC2)n1`, the Percent Effect was -3.48%.
For `COCC(NC(=O)c1cc[nH]n1)c1cccc(C(F)(F)F)c1` (stereo not given), the Percent Effect was -7.45%.
`CN(C(=O)Cc1ccc(NC(=O)NC2CCC2)cc1)c1ccccc1`: the Percent Effect is -0.27%.
With `CCc1ccc(O)c(C(=O)NC2CCN(S(=O)(=O)CC)CC2)c1`, the Percent Effect is -3.5%.
To `O=C(c1ccncc1F)N1CCc2ncnc(-c3ccncc3)c2CC1` belongs 3.59%; to `COCC(c1cccc(C(F)(F)F)c1)N(C)C(=O)c1cc(C)n[nH]1` (stereo not given), 1.86%.
Under `COc1ccccc1CN1CC[C@H]2C[C@@H](C(=O)N3CCCC3)O[C@H]2C1` stands 0.335%.
As for `CCOc1ccc(C#N)cc1NCC(=O)Nc1cc(F)ccc1F`, the Percent Effect is -5.91%.
Regarding `CO[C@H]1CCN(S(=O)(=O)c2cn(C)cn2)[C@H]1Cc1cccnc1`, the Percent Effect is -0.175%.
For `Cc1nc(CN2C[C@@H]3CN(C(=O)c4cccn4C)C[C@@H]3C2=O)cs1`, the Percent Effect is -0.382%.
For the compound `CC(=O)N1CCC2(CCN(C(=O)c3ccc(C)c(C(F)(F)F)c3)CC2)C1`, the Percent Effect is 17.3%.
For the compound `COCCN1C(=O)C[C@@H]2[C@H]1CCN2C(=O)COc1ccccc1`, the Percent Effect is -2.36%.
In the case of `COC1COC2(CCN(Cc3ccccc3Cl)CC2)C1` (stereo not given), the Percent Effect was determined as 3.77%.
Regarding `Cc1occc1C(=O)N1CCc2c(COCC3CC3)cncc2C1`, the Percent Effect was -0.443%.
On to `CCCN1CCN(C(=O)c2cnccn2)[C@H]2CS(=O)(=O)C[C@H]21`, for which the Percent Effect is -3.33%.
For `OC(CN1CCN(Cc2ccc(F)cc2)CC1)C1CC1` (stereo not given), the Percent Effect was -7.53%.
On to `CCS(=O)(=O)N1CCOC2(CCCN(c3ccc(C)nn3)C2)C1` (stereo not given), for which the Percent Effect was 3.41%.
On to `O=C(c1cc(Cl)c2c(c1)OCO2)N1CCCC(n2ccnc2)C1` (stereo not given), for which the Percent Effect is -1.93%.
In the case of `Cc1cnc(CN(Cc2ccccc2)CC(O)c2cccs2)cn1` (stereo not given), the Percent Effect is -1.43%.
To `COc1ccc(NC(=O)CNc2ccc(Br)cc2F)cc1` belongs 1.68%.
For the compound `CCOc1nc2cccnc2n(CC(=O)NCCOC)c1=O`, the Percent Effect is -2.81%.
`Cc1cc(C)n(CC2CCCCN2C(=O)c2ccc3c(c2)OCO3)n1` (stereo not given): the Percent Effect is -5.57%.
As for `O=C(c1ncccn1)N1C[C@H]2CCC[C@@]2(COCc2cccnc2)C1`, the Percent Effect is 1.54%.
For `COc1cccc(CNCc2c(C(C)C)nn(C)c2N(C)C)c1OC`, the Percent Effect is -3.61%.
Consider `CCN(Cc1nc2c(cnn2C)c(=O)[nH]1)c1ccc(OC)c(OC)c1`, for which the Percent Effect was 2.9%.
On to `O=C1NCCN(CC2CC2)C12CCN(Cc1ccco1)CC2`, for which the Percent Effect was found to be 24.3%.
Under `O=C(NC1CCCC1)NC1CCC(C(=O)N2CCSCC2)CC1` (stereo not given) stands 1.78%; under `Cc1nc(-c2ccccc2)n(CC(=O)N(C(C)C)C(C)C)n1`, 4.15%.
Under `O=C(CCCc1ccc(F)cc1)N1C[C@@H](CN2CCOCC2)[C@@H](CO)C1` stands 5.03%.
As for `Cc1ncc2c(n1)CN(CC(=O)Nc1ccncc1)CC2`, the Percent Effect was -0.281%.
Under `CC(C)Oc1cccc(CNC(=O)NC(C)(C(=O)O)c2ccco2)c1` (stereo not given) stands 1.32%; under `O=C(CSc1nc2c(cnn2CCO)c(=O)[nH]1)N1CCCCCC1`, -7.88%; under `CN(Cc1ccccc1)CC(O)Cn1cnc2c(cnn2C)c1=O` (stereo not given), -0.522%.
On to `Cc1cccc(CNCc2c(C)nn(C)c2N2CCOCC2)n1`, for which the Percent Effect came to 3.77%.
`Cc1cc(S(=O)(=O)NCc2cccc(C(=O)N3CCCC3)c2)c(C)s1`: the Percent Effect came to 2.16%.

(Values after ChEMBL document CHEMBL3988442, “University of Dundee, Small-Polar-MMV Screening Library” (2021).)
